One assay deals with T1, cAMP-dependent protein kinase catalytic subunit PRKX (Homo sapiens) (UniProt P51817).
T1 sequence (whole entry): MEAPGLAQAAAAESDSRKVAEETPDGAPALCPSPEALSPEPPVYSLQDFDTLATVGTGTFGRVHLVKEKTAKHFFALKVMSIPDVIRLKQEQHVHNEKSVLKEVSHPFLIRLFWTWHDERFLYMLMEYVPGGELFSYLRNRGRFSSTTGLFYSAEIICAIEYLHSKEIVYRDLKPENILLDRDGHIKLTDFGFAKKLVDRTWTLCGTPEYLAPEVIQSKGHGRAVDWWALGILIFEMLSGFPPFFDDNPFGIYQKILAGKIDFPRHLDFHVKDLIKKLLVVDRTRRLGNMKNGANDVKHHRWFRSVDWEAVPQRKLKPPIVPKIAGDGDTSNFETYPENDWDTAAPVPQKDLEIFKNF
Conditions: at 1 µM.
For `N#Cc1c(NC(=O)c2cccc3ccccc23)sc2c1CCCC2`, the residual activity is 80%. The same measure, in the same setting: under `O=C1NC(=O)C(c2cn(CCCn3ccnc3)c3ccccc23)=C1Nc1ccccc1` stands 80%; under `O=S(=O)(NCCNC/C=C/c1ccc(Br)cc1)c1cccc2cnccc12`, 0%. The same measure, in the same setting: under `O=c1c(-c2ccc(F)cc2)c(-c2ccncc2)[nH]n1-c1ccc(Cl)cc1` stands 78%. Still for that read-out and setting: under `CCN(CC)CCNC(=O)c1c(C)[nH]c(/C=C2\C(=O)Nc3ccc(Cl)cc32)c1C` stands 63%.

As to `COc1ccc(COc2ccc(Cc3cnc(N)nc3N)cc2OC)cc1`, the residual activity was determined as 98%.

Turning to `Oc1cccc(-c2nc(N3CCOCC3)c3oc4ncccc4c3n2)c1`, the residual activity was 96%.

On to `CN([C@@H](Cc1ccc(OS(=O)(=O)c2cccc3cnccc23)cc1)C(=O)N1CCN(c2ccccc2)CC1)S(=O)(=O)c1cccc2cnccc12`, for which the residual activity amounted to 116%.

Consider `CCCCc1c(-c2ccc(OC)cc2)[nH]c2nccnc12`, for which the residual activity amounted to 84%.

Consider `Cn1c2ccccc2c2c3c(c4c5ccccc5n(CCC#N)c4c21)CNC3=O`, for which the residual activity came to 19%.

As to `NC(=O)c1ccc(-c2nc(-c3ccc4c(c3)OCCO4)c(-c3ccccn3)[nH]2)cc1`, the residual activity was 82%. For `O=C1Nc2ccccc2/C1=C\c1c(Cl)[nH]c2ccccc12`, the residual activity was determined as 125%. Same read-out and setting: the figure for `CN(C)S(=O)(=O)c1ccc2c(c1)/C(=C/c1cc3c([nH]1)CCCC3)C(=O)N2` is 95%; for `COc1ccc(CNC(=O)Nc2ncc([N+](=O)[O-])s2)cc1` it is 55%. The same measure, in the same setting: under `O=C(Nc1nc2ccccc2n1CCN1CCOCC1)c1cccc([N+](=O)[O-])c1` stands 108%; under `COc1cc2nccc(Oc3ccc(NC(=O)Nc4cc(C)on4)c(Cl)c3)c2cc1OC`, 97%; under `O=S(=O)(c1cccc2cnccc12)N1CCCNCC1`, 21%. The same measure, in the same setting: the figure for `N#C/C(=C1/Nc2ccccc2S1)c1ccnc(NCCc2cccnc2)n1` is 83%; for `O=C(c1cc2cc(O)ccc2[nH]1)c1cc2cc(O)ccc2[nH]1` it is 81%.

The target in a further assay is T1, cAMP-dependent protein kinase catalytic subunit PRKX (Homo sapiens). The settings on record: at 10 µM.
Consider `N#Cc1c(NC(=O)c2cccc3ccccc23)sc2c1CCCC2`, for which the residual activity is 84%.

As to `O=C1NC(=O)C(c2cn(CCCn3ccnc3)c3ccccc23)=C1Nc1ccccc1`, the residual activity came to 58%. Still for that read-out and setting: the figure for `O=S(=O)(NCCNC/C=C/c1ccc(Br)cc1)c1cccc2cnccc12` is 0%; for `O=c1c(-c2ccc(F)cc2)c(-c2ccncc2)[nH]n1-c1ccc(Cl)cc1` it is 71%; for `CCN(CC)CCNC(=O)c1c(C)[nH]c(/C=C2\C(=O)Nc3ccc(Cl)cc32)c1C` it is 37%.

`Oc1cccc(-c2nc(N3CCOCC3)c3oc4ncccc4c3n2)c1`: the residual activity came out at 92%. Consider `CN([C@@H](Cc1ccc(OS(=O)(=O)c2cccc3cnccc23)cc1)C(=O)N1CCN(c2ccccc2)CC1)S(=O)(=O)c1cccc2cnccc12`, for which the residual activity was found to be 62%. Same read-out and setting: the figure for `CCCCc1c(-c2ccc(OC)cc2)[nH]c2nccnc12` is 101%; for `Cn1c2ccccc2c2c3c(c4c5ccccc5n(CCC#N)c4c21)CNC3=O` it is 20%; for `NC(=O)c1ccc(-c2nc(-c3ccc4c(c3)OCCO4)c(-c3ccccn3)[nH]2)cc1` it is 86%. Same read-out and setting: under `O=C1Nc2ccccc2/C1=C\c1c(Cl)[nH]c2ccccc12` stands 79%; under `CN(C)S(=O)(=O)c1ccc2c(c1)/C(=C/c1cc3c([nH]1)CCCC3)C(=O)N2`, 91%; under `COc1ccc2c(c1)c(C1=C(c3c[nH]c4ccccc34)C(=O)NC1=O)cn2CCCN(C)C`, 79%. As for `COc1ccc(CNC(=O)Nc2ncc([N+](=O)[O-])s2)cc1`, the residual activity is 59%.

In the case of `COc1cc2c(cc1OC)-c1n[nH]c(Nc3cccc(F)c3)c1C2`, the residual activity came out at 101%.

Turning to `CCN1/C(=C/C(C)=O)Sc2ccc(OC)cc21`, the residual activity is 42%. The same measure, in the same setting: the figure for `O=C(Nc1ccc(Cl)cc1)c1ccccc1NCc1ccncc1` is 50%; for `O=C(Nc1nc2ccccc2n1CCN1CCOCC1)c1cccc([N+](=O)[O-])c1` it is 86%. On to `COc1cc2nccc(Oc3ccc(NC(=O)Nc4cc(C)on4)c(Cl)c3)c2cc1OC`, for which the residual activity was determined as 59%. Take `CCOc1nc(NC(=O)Cc2cc(OC)ccc2OC)cc(N)c1C#N`: the residual activity was 55%. The same measure, in the same setting: the figure for `N#C/C(=C\c1ccc(O)c(O)c1)C(=O)NCc1ccccc1` is 70%; for `O=S(=O)(c1cccc2cnccc12)N1CCCNCC1` it is 2%; for `N#C/C(=C1/Nc2ccccc2S1)c1ccnc(NCCc2cccnc2)n1` it is 37%. Still for that read-out and setting: under `O=C(c1cc2cc(O)ccc2[nH]1)c1cc2cc(O)ccc2[nH]1` stands 34%.

As a reminder, the residual activity is the signal under treatment as a percentage of the control signal.

These data come from ChEMBL document CHEMBL2218924, “A broad activity screen in support of a chemogenomic map for kinase signalling research and drug discovery” (Biochem J, 2013).
